# About 83,000 compounds went through this panel and 20% of them were active in at least one assay; those are over-represented in the sample as a whole.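 Cell lines were cultured in 96-well plates, exposed to a single compound concentration, and assessed for percent growth 48 hours later.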 Active and inactive are the calls of the source. The calls were made as follows: active = growth percent below 10; inactive = the rest.
# System: MALME-3M melanoma
# Experiment: NCI-60 one-dose screen, 48 h (100 = growth as untreated, 0 = no growth, -100 = all killed)
# Conditions: 10 µM unless noted
row,Structure (SMILES),growth
1,CN1CCC(COc2cnc(-c3cccc(Cn4nc(-c5cccc(C#N)c5)ccc4=O)c3)nc2)CC1,48.4% (inactive)
2,COc1cc(OC)c(/C=C/S(=O)(=O)Cc2ccc(OC)c(NCC(=O)O)c2)c(OC)c1,54.6% (inactive)
3,O=C(NOC[C@H](O)CO)c1ccc(F)c(F)c1Nc1ccc(I)cc1F,-11.7% (active)
4,C=CCN1C(=O)c2cccc3c(-c4ccc5c(c4)ncn5C4CCCCC4)ccc(c23)C1=O,56% (inactive)
5,Cc1cc(O)cc(-c2c(-c3ccnc(-c4cccnc4)c3)cnn2C)c1,49.7% (inactive)
6,O=[N+]([O-])c1cc(Br)cc2c1[nH]c1ccc(Br)cc12,66.3% (inactive)
7,COc1cc2ncnc(Oc3cccc(NC(=O)Nc4cc(C(C)(C)C(F)(F)F)on4)c3)c2cc1OC,2.64% (active)
8,CCNC(=O)Nc1nc2ccc(Oc3ccnc(C(=O)NC)c3)cc2s1,67.3% (inactive)
9,COc1cccc2cc(-c3nc(C4CCC(C(=O)O)CC4)n4ncnc(N)c34)[nH]c12 (stereo unspecified),-12% (active)
10,CN1CCN(c2nc(C3=C(c4c[nH]c5ccccc45)C(=O)NC3=O)c3ccccc3n2)CC1,-12.8% (active)
11,Cc1cc2c(F)c(Oc3ncnn4cc(OC[C@@H](C)OC(=O)[C@H](C)N)c(C)c34)ccc2[nH]1,11.4% (inactive)
12,S=C(NCc1ccc2c(c1)OCO2)N1CCN(c2ncnc3c2oc2ccccc23)CC1,51.1% (inactive)
13,C=C1CC[C@@H]2[C@](C)(COC(C)=O)[C@H](OC(C)=O)CC[C@@]2(C)[C@@H]1C/C=C1/C(=O)OC[C@H]1OC(C)=O,77.7% (inactive)
14,C=CC(=O)Nc1cc(Nc2nccc(-c3cn(C)c4ccccc34)n2)c(OC)cc1N(C)CCN(C)C,-82.4% (active)
15,C/C=C/C=N/NC(=S)Nc1ccccc1,96.5% (inactive)
16,CN1CC[C@H](c2c(O)cc(O)c3c(=O)cc(-c4ccccc4Cl)oc23)[C@H](O)C1,-45.3% (active)
17,CCc1nc(C(N)=O)c(Nc2ccc(N3CCC(N4CCN(C)CC4)CC3)c(OC)c2)nc1NC1CCOCC1,52.4% (inactive)
18,C=CC(=O)N1CCC[C@H](n2c(=O)n(-c3ccc(Oc4ccccc4)cc3)c3c(N)ncnc32)C1,98.2% (inactive)
19,COCCN1CCN(Cc2ccc(-c3n[nH]c4c3C(=O)c3c(NC(=O)NN5CCOCC5)cccc3-4)cc2)CC1,-63.1% (active)

row,Structure (SMILES),growth
1,CC(C)(C)c1ccc(Cn2cc(CSc3nc4ccccc4s3)nn2)cc1,94% (inactive)
2,COc1ccc(-c2ccc3c(N4CCOC[C@@H]4C)nc(N4CCOC[C@@H]4C)nc3n2)cc1CO,-8.07% (active)
3,COc1cc(N2CCC(N3CCN(C)CC3)CC2)ccc1Nc1ncnc(Nc2ccccc2S(=O)(=O)C(C)C)n1,106% (inactive)
4,COc1cccc(NC(=O)Nc2ccc(Nc3ncnc4sc5c(c34)CCN(C(=O)CCl)C5)cc2)c1,116% (inactive)
5,O=C(Nc1cnn2ccc(N3CCC[C@@H]3c3cc(F)ccc3F)nc12)N1CC[C@H](O)C1,114% (inactive)
6,CC(=O)NCC(=O)N1[C@@H]2CC[C@H]1c1ccc(Nc3ncc(C(F)(F)F)c(NC4CCC4)n3)cc12,46.3% [2.5 µM] (inactive)
7,CO[C@@H](C)Cn1c(=O)n(C)c2cnc3ccc(-c4cncc(C(C)(C)O)c4)cc3c21,-36% (active)
8,C[C@@H](Oc1cc(C(=O)Nc2ccc(C(=O)N3CCN(C)CC3)cc2)nnc1N)c1c(Cl)ccc(F)c1Cl,65.2% (inactive)
9,COc1ccc(-c2cnc(-c3ccc(Cl)cc3)[nH]2)cc1OC,155% (inactive)
10,CC(C)(C)c1nc(-c2cccc(NS(=O)(=O)c3c(F)cccc3F)c2F)c(-c2ccnc(N)n2)s1,21.8% (inactive)
11,CCN(CC)c1cc2oc3cc(N)cc(=N)c-3nc2cc1C,1.85% (active)
12,COC(=O)Nc1nc2ccc(C(=O)c3ccc(N(C)C4COC4)cc3)cc2[nH]1,53.8% (inactive)
13,CNC(=O)c1cc(COc2nnc(Nc3ccc(Cl)cc3)c3ccoc23)ccn1,22.4% (inactive)
14,CCN(CCCOc1ccc2c(Nc3cc(CC(=O)Nc4cccc(F)c4)[nH]n3)ncnc2c1)CCOP(=O)(O)O,31.9% (inactive)
15,COc1cc2nccc(Oc3ccc(NC(=O)Nc4cc(C)on4)c(Cl)c3)c2cc1OC,20.4% (inactive)
16,CNC(=O)c1cc(Oc2cccc3nc(Nc4ccc(Cl)c(F)c4)ccc23)ccn1,1.36% (active)
17,Cc1nc(NC(=O)N2CCC[C@H]2C(N)=O)sc1-c1ccnc(C(C)(C)C(F)(F)F)c1,43.8% (inactive)
18,COc1ccc(Nc2ncccc2NC(=O)c2cn(Cc3cccc(Oc4ccccc4)c3)nn2)cc1,85.8% (inactive)
19,CS(=O)(=O)CCNCc1ccc(-c2ccc3ncnc(Nc4ccc(OCc5cccc(F)c5)c(Cl)c4)c3c2)o1,-80.3% (active)

# System: MDA-MB-231 breast
# Experiment: as above
# Conditions: 10 µM unless noted
row,Structure (SMILES),growth
1,CN1CCC(COc2cnc(-c3cccc(Cn4nc(-c5cccc(C#N)c5)ccc4=O)c3)nc2)CC1,57.3% (inactive)
2,COc1cc(OC)c(/C=C/S(=O)(=O)Cc2ccc(OC)c(NCC(=O)O)c2)c(OC)c1,39.7% (inactive)
3,O=C(NOC[C@H](O)CO)c1ccc(F)c(F)c1Nc1ccc(I)cc1F,20.9% (inactive)
4,C=CCN1C(=O)c2cccc3c(-c4ccc5c(c4)ncn5C4CCCCC4)ccc(c23)C1=O,57.1% (inactive)
5,Cc1cc(O)cc(-c2c(-c3ccnc(-c4cccnc4)c3)cnn2C)c1,60.2% (inactive)
6,O=[N+]([O-])c1cc(Br)cc2c1[nH]c1ccc(Br)cc12,58.4% (inactive)
7,COc1cc2ncnc(Oc3cccc(NC(=O)Nc4cc(C(C)(C)C(F)(F)F)on4)c3)c2cc1OC,10.7% (inactive)
8,CCNC(=O)Nc1nc2ccc(Oc3ccnc(C(=O)NC)c3)cc2s1,73% (inactive)
9,COc1cccc2cc(-c3nc(C4CCC(C(=O)O)CC4)n4ncnc(N)c34)[nH]c12 (stereo unspecified),19.2% (inactive)
10,CN1CCN(c2nc(C3=C(c4c[nH]c5ccccc45)C(=O)NC3=O)c3ccccc3n2)CC1,70.6% (inactive)
11,Cc1cc2c(F)c(Oc3ncnn4cc(OC[C@@H](C)OC(=O)[C@H](C)N)c(C)c34)ccc2[nH]1,39.8% (inactive)
12,S=C(NCc1ccc2c(c1)OCO2)N1CCN(c2ncnc3c2oc2ccccc23)CC1,57.1% (inactive)
13,C=C1CC[C@@H]2[C@](C)(COC(C)=O)[C@H](OC(C)=O)CC[C@@]2(C)[C@@H]1C/C=C1/C(=O)OC[C@H]1OC(C)=O,95.8% (inactive)
14,C=CC(=O)Nc1cc(Nc2nccc(-c3cn(C)c4ccccc34)n2)c(OC)cc1N(C)CCN(C)C,-68.4% (active)
15,C/C=C/C=N/NC(=S)Nc1ccccc1,89.9% (inactive)
16,CN1CC[C@H](c2c(O)cc(O)c3c(=O)cc(-c4ccccc4Cl)oc23)[C@H](O)C1,1.35% (active)
17,CCc1nc(C(N)=O)c(Nc2ccc(N3CCC(N4CCN(C)CC4)CC3)c(OC)c2)nc1NC1CCOCC1,20.3% (inactive)
18,C=CC(=O)N1CCC[C@H](n2c(=O)n(-c3ccc(Oc4ccccc4)cc3)c3c(N)ncnc32)C1,99.6% (inactive)
19,COCCN1CCN(Cc2ccc(-c3n[nH]c4c3C(=O)c3c(NC(=O)NN5CCOCC5)cccc3-4)cc2)CC1,-18.1% (active)

row,Structure (SMILES),growth
1,CC(C)(C)c1ccc(Cn2cc(CSc3nc4ccccc4s3)nn2)cc1,86.2% (inactive)
2,COc1ccc(-c2ccc3c(N4CCOC[C@@H]4C)nc(N4CCOC[C@@H]4C)nc3n2)cc1CO,13% (inactive)
3,COc1cc(N2CCC(N3CCN(C)CC3)CC2)ccc1Nc1ncnc(Nc2ccccc2S(=O)(=O)C(C)C)n1,95.9% (inactive)
4,COc1cccc(NC(=O)Nc2ccc(Nc3ncnc4sc5c(c34)CCN(C(=O)CCl)C5)cc2)c1,92.7% (inactive)
5,O=C(Nc1cnn2ccc(N3CCC[C@@H]3c3cc(F)ccc3F)nc12)N1CC[C@H](O)C1,88.2% (inactive)
6,CC(=O)NCC(=O)N1[C@@H]2CC[C@H]1c1ccc(Nc3ncc(C(F)(F)F)c(NC4CCC4)n3)cc12,38.1% [2.5 µM] (inactive)
7,CO[C@@H](C)Cn1c(=O)n(C)c2cnc3ccc(-c4cncc(C(C)(C)O)c4)cc3c21,6.56% (active)
8,C[C@@H](Oc1cc(C(=O)Nc2ccc(C(=O)N3CCN(C)CC3)cc2)nnc1N)c1c(Cl)ccc(F)c1Cl,62.2% (inactive)
9,COc1ccc(-c2cnc(-c3ccc(Cl)cc3)[nH]2)cc1OC,78.6% (inactive)
10,CC(C)(C)c1nc(-c2cccc(NS(=O)(=O)c3c(F)cccc3F)c2F)c(-c2ccnc(N)n2)s1,47.1% (inactive)
11,CCN(CC)c1cc2oc3cc(N)cc(=N)c-3nc2cc1C,26.7% (inactive)
12,COC(=O)Nc1nc2ccc(C(=O)c3ccc(N(C)C4COC4)cc3)cc2[nH]1,37.8% (inactive)
13,CNC(=O)c1cc(COc2nnc(Nc3ccc(Cl)cc3)c3ccoc23)ccn1,18.5% (inactive)
14,CCN(CCCOc1ccc2c(Nc3cc(CC(=O)Nc4cccc(F)c4)[nH]n3)ncnc2c1)CCOP(=O)(O)O,79.5% (inactive)
15,COc1cc2nccc(Oc3ccc(NC(=O)Nc4cc(C)on4)c(Cl)c3)c2cc1OC,10% (inactive)
16,CNC(=O)c1cc(Oc2cccc3nc(Nc4ccc(Cl)c(F)c4)ccc23)ccn1,73.5% (inactive)
17,Cc1nc(NC(=O)N2CCC[C@H]2C(N)=O)sc1-c1ccnc(C(C)(C)C(F)(F)F)c1,65.3% (inactive)
18,COc1ccc(Nc2ncccc2NC(=O)c2cn(Cc3cccc(Oc4ccccc4)c3)nn2)cc1,87.1% (inactive)
19,CS(=O)(=O)CCNCc1ccc(-c2ccc3ncnc(Nc4ccc(OCc5cccc(F)c5)c(Cl)c4)c3c2)o1,-62.8% (active)
